The text below walks through data of PubChem BioAssay.

Calls of active or inactive are those of the source. Unless noted, how the calls were made is not given here.

The test system of assay [1] is XIP peptide (Xip251-270) binding. Briefly: XIP fragment 251-270 binding compounds – biochemical, small-molecule microarray, fluorescence 635/667 nm, 0.1 µg/mL protein, primary screen (AID 1182). The settings on record: fluorescent protein binding, 635 nm, higher = more signal, called active from +8 up or from −8 down.
For another assay, the system named is XIP peptide (Xip251-270). Put plainly: compounds binding XIP fragment 251-270 – biochemical, small-molecule microarray, fluorescence 635/667 nm, 0.5 µg/mL protein, primary screen (AID 1183). To be noted: fluorescence 635 nm, higher = more signal.
A short description of assay [2]: blood-stage malaria parasite viability loss – strain 3D7, DAPI fluorescence, 100 nL, primary screen (AID 1184).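 Further: parasites grown inside human red blood cells in medium with human serum.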 To be noted: P. falciparum 3D7 growth, 3 d, higher = more signal.
In assay [3] the target is Homeobox protein Hox-A13 (Mus musculus) (UniProt Q62424). Put plainly: disruptors of Hoxa13 oligonucleotide interaction – biochemical, fluorescence polarization, labeled oligonucleotide, primary screen (AID 1185). To be noted: Hoxa13:DNA binding, 15 min, higher = more signal, called active from +8 up or from −8 down. (In general: Fluorescence polarisation rises when a labelled molecule tumbles more slowly, as on binding a larger partner.)
Sequence of Homeobox protein Hox-A13 (Mus musculus) (Q62424 whole entry, looked up): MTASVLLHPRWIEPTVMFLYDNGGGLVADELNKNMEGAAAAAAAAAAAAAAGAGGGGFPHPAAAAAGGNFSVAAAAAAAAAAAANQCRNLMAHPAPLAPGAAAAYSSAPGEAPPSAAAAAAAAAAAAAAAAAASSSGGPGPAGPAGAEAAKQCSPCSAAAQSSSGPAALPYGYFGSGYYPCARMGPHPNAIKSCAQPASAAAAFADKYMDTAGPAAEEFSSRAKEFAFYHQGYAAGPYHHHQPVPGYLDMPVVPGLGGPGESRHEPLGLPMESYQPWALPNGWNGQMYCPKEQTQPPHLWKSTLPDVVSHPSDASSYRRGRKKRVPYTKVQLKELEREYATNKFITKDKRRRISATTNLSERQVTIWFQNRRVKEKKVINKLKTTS

Assay [4] in a line: blockers of DNA damage checkpoint Chk1 activation – imaging, HeLa, hydroxyurea, phospho-Chk1 antibody, percent positive cells, primary screen (AID 1186). To be noted: hydroxyurea-induced phospho-Chk1 immunofluorescence imaging, higher = more signal.
The nature of assay [5]: blockers of DNA damage checkpoint Chk1 activation – imaging, HeLa, hydroxyurea, phospho-Chk1 nuclear intensity, primary screen (AID 1187). The settings on record: hydroxyurea-induced phospho-Chk1 immunofluorescence imaging, higher = more signal.

Take `COCCOC(=O)N1C(=O)[C@@]2(c3ccccc31)[C@H](c1ccc(OCCO)cc1)N1[C@H](c3ccccc3)[C@H](c3ccccc3)OC(=O)[C@H]1[C@@H]2C(=O)N1CCN(c2ncccn2)CC1`: the results for the composite z-score (in assay [1]; in the assay on XIP peptide (Xip251-270)) were 0.522 (inactive) and 0.772, respectively. Moreover, the z-score in assay [2] was -2.33; in assay [3] it was -0.376 (inactive); in assay [4], 0.0223 (inactive); in assay [5] it was 0.242 (inactive).

For `[N-]=[N+]=Nc1ccccc1[C@@H]1OC(c2ccc(OCCCO)cc2)=N[C@]1(Cc1ccccc1)C(N)=O`, the composite z-score in assay [1] was 0.0123 (inactive); in the assay on XIP peptide (Xip251-270) it was 0.0246. Also, the z-score was -2.06 in assay [2], -5.43 (inactive) in assay [3], -0.707 (inactive) in assay [4] and -0.543 (inactive) in assay [5].

Regarding `CC(=O)c1ccc(C(O)C2C=CC3C(=O)N(C)C(=O)C3N2NC(=O)OC(C)(C)C)cc1` (configuration not stated), the composite z-score was 2.44 (inactive) in assay [1] and 0.763 in the assay on XIP peptide (Xip251-270). Also, the z-score in assay [2] is -0.29; in assay [3] it was -1.11 (inactive); in assay [4], 0.976 (inactive); in assay [5], 0.688 (inactive).

As to `O=C1C2C=CC(C(O)c3cccs3)N(Nc3ccccc3)C2C(=O)N1c1ccccc1` (configuration not stated), the composite z-score in assay [1] is 0.308 (inactive); in the assay on XIP peptide (Xip251-270) it was 0.171. For the same molecule, the z-score in assay [2] was -0.459; in assay [3], -2.56 (inactive); in assay [4], -0.719 (inactive); in assay [5], -0.649 (inactive).

Regarding `COc1cc2c(cc1O)C(c1ccc(CN3CCCC3)cc1)N(Cc1ccc([N+](=O)[O-])o1)CC2` (configuration not stated), the composite z-score in assay [1] is 0.119 (inactive); with XIP peptide (Xip251-270), -0.0067. Moreover, the z-score in assay [2] was -0.672; in assay [3], -7.64 (inactive); in assay [4] it was 0.191 (inactive); in assay [5], 0.134 (inactive).

`C=CCC(OC(C)=O)[C@@H]1[C@@H](N(Cc2ccc(-c3ccccc3)cc2)C(=O)c2cccc3ccccc23)c2cc(OCCCO)ccc2N1C(=O)c1ccc2ccccc2c1` (some centres not stated): the composite z-score in assay [1] was 0.15 (inactive); in the assay on XIP peptide (Xip251-270) it was -0.0461. For the same molecule, the z-score in assay [2] was -1.76; in assay [3], -1.33 (inactive); in assay [4], -0.293 (inactive); in assay [5], -0.006 (inactive).

Consider `CC1CC/C=C\[C@H]2OC34C=CCN(CCN5CCOCC5)C(=O)[C@H]3N(CCCCCCO)C(=O)[C@@H]4C2C(=O)O1` (some centres not stated), for which the composite z-score in assay [1] was 0.135 (inactive); in the assay on XIP peptide (Xip251-270), 0.935. For the same molecule, the z-score was 1.04 in assay [2], -5.39 (inactive) in assay [3], -0.453 (inactive) in assay [4] and 0.519 (inactive) in assay [5].

`COCCOC(=O)N1C(=O)[C@@]2(c3cc(C#CC4(O)CCCCCC4)ccc31)[C@H](c1ccccc1OCCO)N1[C@H](c3ccccc3)[C@H](c3ccccc3)OC(=O)[C@H]1[C@@H]2C(=O)N1CCCCCCC1`: the composite z-score in assay [1] is 1.86 (inactive); with XIP peptide (Xip251-270), 0.727. Moreover, the z-score in assay [2] is -1.93; in assay [3], 3.98 (inactive); in assay [4] it was -0.531 (inactive); in assay [5], -0.561 (inactive).

Regarding `COc1ccccc1CN1C(=O)c2ccccc2[C@@H](C(=O)NCCCN(C)C)[C@@H]1c1ccc(CO)cc1`, the composite z-score in assay [1] is -0.0888 (inactive); in the assay with XIP peptide (Xip251-270), 0.66. Besides, the z-score in assay [2] was -2.34; in assay [3] it was 3.27 (inactive); in assay [4], -0.343 (inactive); in assay [5], -0.136 (inactive).

For the molecule `CN1C(=O)C2C=CC(C(O)c3ccc(-c4ccccc4)s3)N(Nc3ccccc3)C2C1=O` (configuration not stated), the composite z-score in assay [1] was 0.844 (inactive); with XIP peptide (Xip251-270) it was 0.753. Besides, the z-score was 1.23 in assay [2], -4.68 (inactive) in assay [3], -0.11 (inactive) in assay [4] and -0.316 (inactive) in assay [5].

Regarding `CCOC(=O)C1=CC[C@@H](c2ccccc2)N(S(=O)(=O)c2ccc(C)cc2)[C@H]1C#N`, the values for the composite z-score (in assay [1]; with XIP peptide (Xip251-270)) were 0.452 (inactive) and 0.839, respectively. Moreover, the z-score is -0.712 in assay [2], -3.58 (inactive) in assay [3], 0.584 (inactive) in assay [4] and 0.373 (inactive) in assay [5].

`CC(C)C(=C=CC[C@@H](O)c1ccc(OCCO)cc1)CCO`: the composite z-score was 0.308 (inactive) in assay [1] and 0.222 with XIP peptide (Xip251-270). Moreover, the z-score in assay [2] was -2.09; in assay [3] it was -2.38 (inactive); in assay [4], -0.201 (inactive); in assay [5] it was 1.37 (inactive).

As for `CCc1cccc(NC(=O)O[C@H]2[C@H](OC(=O)Nc3ccc4c(c3)OCO4)[C@H](OC(=O)Nc3ccc4c(c3)OCO4)[C@@H](OC)O[C@@H]2CO)c1`, the figures for the composite z-score (in assay [1]; in the assay with XIP peptide (Xip251-270)) were 2.3 (inactive) and 0.791, respectively. Further, the z-score in assay [2] is -2.26; in assay [3], -9.9 (active); in assay [4], -0.392 (inactive); in assay [5], -0.0612 (inactive).

For the molecule `CC(C)C[C@@H]1NC(=O)[C@@H]2C[C@H](C(=O)NCCCC[N+](C)(C)C)[C@H](c3ccc(O)cc3)N2C1=O`, the composite z-score in assay [1] is 1.03 (inactive); in the assay with XIP peptide (Xip251-270), 0.858. The z-score was -0.174 in assay [2], -1.73 (inactive) in assay [3], 0.757 (inactive) in assay [4] and 0.0766 (inactive) in assay [5].

On to `Cc1ccc(S[C@]2(C(=O)NC3CC3)CC(=O)N(Cc3cc(C(F)(F)F)cc(C(F)(F)F)c3)[C@@H]2c2ccc(CO)cc2I)cc1`, for which the values for the composite z-score (in assay [1]; in the assay on XIP peptide (Xip251-270)) were 0.102 (inactive) and 0.679, respectively. In addition, the z-score in assay [2] is 0.496; in assay [3] it was -2.13 (inactive); in assay [4] it was 0.505 (inactive); in assay [5], 0.924 (inactive).

On to `C=CCOC(=O)[C@H]1[C@@H]2C(=O)O[C@@H](c3ccccc3)[C@@H](c3ccccc3)N2[C@@H](c2ccc(OCCOC(=O)[C@H]3C[C@H]4C(=O)NCC(=O)N4[C@H]3c3ccc(O)cc3)cc2)[C@]12C(=O)Nc1ccc(I)cc12`, for which the results for the composite z-score (in assay [1]; in the assay on XIP peptide (Xip251-270)) were -0.256 (inactive) and 0.7, respectively. Further, the z-score in assay [2] was -1.83; in assay [3], 2.46 (inactive); in assay [4], -1.06 (inactive); in assay [5] it was -1.08 (inactive).

`CCCC=C(CCC)[C@@H](NC(=O)c1ccccc1)c1ccc(C(=O)OC)cc1`: the composite z-score in assay [1] is -0.0026 (inactive); with XIP peptide (Xip251-270) it was 0.222. Further, the z-score in assay [2] is -0.891; in assay [3] it was -0.72 (inactive); in assay [4], 0.473 (inactive); in assay [5], 0.204 (inactive).
